Consider five sequences from PMC8384837, “Expanding the binding specificity for RNA recognition by a PUF domain”.

Chain of PUM1 PUF domain R4-AFP (Q14671 828-1176 N971A/H972F/Q975P): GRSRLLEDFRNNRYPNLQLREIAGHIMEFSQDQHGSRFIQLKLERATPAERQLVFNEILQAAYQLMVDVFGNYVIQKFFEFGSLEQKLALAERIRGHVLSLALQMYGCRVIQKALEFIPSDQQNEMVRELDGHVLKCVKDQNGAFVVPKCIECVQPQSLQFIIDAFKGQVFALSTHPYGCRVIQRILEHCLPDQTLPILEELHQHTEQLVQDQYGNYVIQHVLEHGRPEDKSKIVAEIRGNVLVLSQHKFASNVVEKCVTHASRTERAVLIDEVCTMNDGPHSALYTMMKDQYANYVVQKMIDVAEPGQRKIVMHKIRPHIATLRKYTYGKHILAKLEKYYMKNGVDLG
Chain of PUM1 PUF domain R5-KQT (Q14671 828-1176 C1007K/R1008Q/Q1011T): as the sequence (Q14671 828-1176 N971A/H972F/Q975P) above, with A144N, F145H, P148Q, C180K, R181Q, Q184T counted along it

The first test concerns the target PUM1 PUF domain R5-PRL (Homo sapiens, UniProt Q14671 828-1176, C1007P;Q1011L). Briefly: yeast three-hybrid, YBZ-1, SC-Leu-His + 0.5 mM 3-AT, 4 days. To be noted: tags: N-Gal4 AD-HA kept; label: inside an RPR1-promoter hybrid RNA with tandem MS2 sites; ssRNA. In short, it runs like this:
(§1)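 A centromeric plasmid in strain YBZ-1 co-expressed Pumilio-1 PUF domain libraries, randomized at the three base-contacting residues of each repeat, with matching RNA elements; the strain carries a LexA–MS2 coat fusion and a HIS3 reporter. After four days on SC-Leu (input) or SC-Leu-His + 0.5 mM 3-AT (selection), the repeat regions were PCR-amplified and Illumina-sequenced. The interaction score is the log change in variant frequency from input to selection, using log2 and a pseudocount of 1 where absent.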
For the sequence “GGCUAGAACUAGUGGAUCCCCCGGCGCCCGGCGGCUCGAGCCCGGGUAAGUGUAAAUAGUCUGCAUGCCGCCGGGCGCCAUGCCUGCAGGUCGACUCUAGAAAACAUG”, the binding signal was 3.53 log2 enrichment (interaction score). On the same count and under the same terms, in the case of “GGCUAGAACUAGUGGAUCCCCCGGCGCCCGGCGGCUCGAGCCCGGGUAAGUGUUAAUAGUCUGCAUGCCGCCGGGCGCCAUGCCUGCAGGUCGACUCUAGAAAACAUG” it was 4.51 log2 enrichment (interaction score); in that of “GGCUAGAACUAGUGGAUCCCCCGGCGCCCGGCGGCUCGAGCCCGGGUAAGUGUCAAUAGUCUGCAUGCCGCCGGGCGCCAUGCCUGCAGGUCGACUCUAGAAAACAUG”, 0.34 log2 enrichment (interaction score).

In a further test the target is PUM1 PUF domain R4-AFP (Homo sapiens, UniProt Q14671 828-1176, N971A;H972F;Q975P). Described as above. To be noted: tags: N-Gal4 AD-HA kept; label: inside an RPR1-promoter hybrid RNA with tandem MS2 sites; ssRNA. The method in brief:
as §1
On to “GGCUAGAACUAGUGGAUCCCCCGGCGCCCGGCGGCUCGAGCCCGGGUAAGUGUACAUAGUCUGCAUGCCGCCGGGCGCCAUGCCUGCAGGUCGACUCUAGAAAACAUG”, for which the binding signal was 6.13 log2 enrichment (interaction score). Same read-out and setting: then “GGCUAGAACUAGUGGAUCCCCCGGCGCCCGGCGGCUCGAGCCCGGGUAAGUGUAAAUAGUCUGCAUGCCGCCGGGCGCCAUGCCUGCAGGUCGACUCUAGAAAACAUG”, with 3.88 log2 enrichment (interaction score); and “GGCUAGAACUAGUGGAUCCCCCGGCGCCCGGCGGCUCGAGCCCGGGUAAGUGUAUAUAGUCUGCAUGCCGCCGGGCGCCAUGCCUGCAGGUCGACUCUAGAAAACAUG”, with 5 log2 enrichment (interaction score).

The next test concerns the target PUM1 PUF domain R5-KQT (Homo sapiens, UniProt Q14671 828-1176, C1007K;R1008Q;Q1011T). Described as above. The conditions noted are these: tags: N-Gal4 AD-HA kept; label: inside an RPR1-promoter hybrid RNA with tandem MS2 sites; ssRNA. In short, it runs like this:
as §1
On to “GGCUAGAACUAGUGGAUCCCCCGGCGCCCGGCGGCUCGAGCCCGGGUAAGUGUAAAUAGUCUGCAUGCCGCCGGGCGCCAUGCCUGCAGGUCGACUCUAGAAAACAUG”, for which the binding signal was 2.17 log2 enrichment (interaction score). With “GGCUAGAACUAGUGGAUCCCCCGGCGCCCGGCGGCUCGAGCCCGGGUAAGUGUUAAUAGUCUGCAUGCCGCCGGGCGCCAUGCCUGCAGGUCGACUCUAGAAAACAUG”, the binding signal was 2.84 log2 enrichment (interaction score). Same read-out and setting: in the case of “GGCUAGAACUAGUGGAUCCCCCGGCGCCCGGCGGCUCGAGCCCGGGUAAGUGUCAAUAGUCUGCAUGCCGCCGGGCGCCAUGCCUGCAGGUCGACUCUAGAAAACAUG” it was 4.51 log2 enrichment (interaction score).
